# Data reported in paper PMC7862700, “An all-to-all approach to the identification of sequence-specific readers for epigenetic DNA modifications on cytosine”.
# Columns and labels:
# Test in all cases: DAPPL (digital affinity profiling via proximity ligation, sequencing); 10 mM Tris-HCl pH 7.5, 50 mM NaCl, 1 mM DTT, 4% glycerol, room temperature, 30 min; GST-TFs on glutathione beads, 16-mer random dsDNA library, 0.1% formaldehyde crosslink after washing; high values mean tight binding
# Details in all cases: protein: recombinant; tags: N-terminal GST; dsDNA, one strand shown
# ETV1 = ETV1 (Homo sapiens, UniProt P50549 1-477)
# Chain of ETV1 (P50549 whole entry, the tested form may be a part): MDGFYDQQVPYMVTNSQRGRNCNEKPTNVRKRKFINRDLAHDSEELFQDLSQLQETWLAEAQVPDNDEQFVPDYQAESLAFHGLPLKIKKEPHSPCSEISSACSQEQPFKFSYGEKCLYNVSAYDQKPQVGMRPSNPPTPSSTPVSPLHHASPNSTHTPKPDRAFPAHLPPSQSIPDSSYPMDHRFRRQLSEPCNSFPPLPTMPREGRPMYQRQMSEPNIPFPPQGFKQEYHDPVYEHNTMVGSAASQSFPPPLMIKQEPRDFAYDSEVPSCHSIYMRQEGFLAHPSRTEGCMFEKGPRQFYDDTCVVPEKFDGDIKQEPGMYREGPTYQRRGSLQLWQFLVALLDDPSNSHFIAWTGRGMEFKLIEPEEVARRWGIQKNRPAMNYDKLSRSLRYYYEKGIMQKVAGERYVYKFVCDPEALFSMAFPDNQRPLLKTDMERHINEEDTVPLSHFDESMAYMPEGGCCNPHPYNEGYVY
# How it was run: (§1)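 Binding signal is defined as a hexamer's read frequency for one factor over its frequency for the tag-only sample. To obtain reads, GST-fused human transcription factors were expressed in yeast, captured on glutathione beads, barcoded with DNA and pooled with that sample. Pools met 200 nmole of a 16-mer random double-stranded DNA library in Tris/NaCl/DTT/glycerol buffer for 30 min at room temperature before washing, 0.1% formaldehyde crosslinking, proximity ligation (BsaI/T4 ligase, 1 h, 37 °C), PCR and Illumina NextSeq500 sequencing.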
# ERF = molecular target: T1, ERF (Homo sapiens, UniProt P50548 1-548)
# T1 sequence: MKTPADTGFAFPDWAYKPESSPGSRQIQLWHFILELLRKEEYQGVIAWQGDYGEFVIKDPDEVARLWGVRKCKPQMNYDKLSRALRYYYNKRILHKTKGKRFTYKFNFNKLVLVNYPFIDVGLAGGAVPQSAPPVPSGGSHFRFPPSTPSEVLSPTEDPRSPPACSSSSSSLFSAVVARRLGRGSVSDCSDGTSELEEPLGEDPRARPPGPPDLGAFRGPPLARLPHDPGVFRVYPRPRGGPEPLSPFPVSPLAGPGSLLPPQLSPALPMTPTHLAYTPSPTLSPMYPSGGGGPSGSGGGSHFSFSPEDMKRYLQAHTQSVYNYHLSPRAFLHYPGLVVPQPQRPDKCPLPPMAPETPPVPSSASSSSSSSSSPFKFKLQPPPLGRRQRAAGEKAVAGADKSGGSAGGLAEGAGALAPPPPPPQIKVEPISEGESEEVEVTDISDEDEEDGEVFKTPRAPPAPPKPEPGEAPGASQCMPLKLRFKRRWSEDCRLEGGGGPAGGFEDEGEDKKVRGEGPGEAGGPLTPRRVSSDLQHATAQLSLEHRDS
# How it was run: as §1
# ETV3L = molecular target: T2, ETV3L (Homo sapiens, UniProt Q6ZN32 1-361)
# T2 sequence: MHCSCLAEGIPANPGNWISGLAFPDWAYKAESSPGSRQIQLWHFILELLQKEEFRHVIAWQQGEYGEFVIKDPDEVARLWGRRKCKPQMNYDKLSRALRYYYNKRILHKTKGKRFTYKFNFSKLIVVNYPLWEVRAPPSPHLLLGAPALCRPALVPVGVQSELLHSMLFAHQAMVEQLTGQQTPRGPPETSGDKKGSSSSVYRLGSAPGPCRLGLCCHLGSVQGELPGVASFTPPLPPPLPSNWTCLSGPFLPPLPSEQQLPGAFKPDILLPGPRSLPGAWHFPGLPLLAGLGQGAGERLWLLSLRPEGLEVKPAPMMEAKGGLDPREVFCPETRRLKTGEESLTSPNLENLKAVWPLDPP
# How it was run: as §1
# ETS2 = molecular target: T3, ETS2 (Homo sapiens, UniProt P15036 1-469)
# T3 sequence: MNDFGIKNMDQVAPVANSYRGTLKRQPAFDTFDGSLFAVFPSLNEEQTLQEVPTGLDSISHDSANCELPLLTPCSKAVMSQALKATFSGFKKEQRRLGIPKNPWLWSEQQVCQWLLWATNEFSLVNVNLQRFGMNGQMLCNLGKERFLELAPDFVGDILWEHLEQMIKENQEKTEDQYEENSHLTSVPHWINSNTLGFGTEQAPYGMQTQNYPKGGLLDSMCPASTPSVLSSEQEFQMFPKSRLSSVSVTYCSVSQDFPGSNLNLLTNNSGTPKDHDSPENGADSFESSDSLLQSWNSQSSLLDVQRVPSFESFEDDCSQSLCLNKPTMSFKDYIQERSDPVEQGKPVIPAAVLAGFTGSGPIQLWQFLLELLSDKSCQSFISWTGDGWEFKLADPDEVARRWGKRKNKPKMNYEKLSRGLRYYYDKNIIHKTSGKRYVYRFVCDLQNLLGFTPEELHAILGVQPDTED
# How it was run: as §1
# SPDEF = molecular target: T4, SPDEF (Homo sapiens, UniProt O95238 1-335)
# T4 sequence: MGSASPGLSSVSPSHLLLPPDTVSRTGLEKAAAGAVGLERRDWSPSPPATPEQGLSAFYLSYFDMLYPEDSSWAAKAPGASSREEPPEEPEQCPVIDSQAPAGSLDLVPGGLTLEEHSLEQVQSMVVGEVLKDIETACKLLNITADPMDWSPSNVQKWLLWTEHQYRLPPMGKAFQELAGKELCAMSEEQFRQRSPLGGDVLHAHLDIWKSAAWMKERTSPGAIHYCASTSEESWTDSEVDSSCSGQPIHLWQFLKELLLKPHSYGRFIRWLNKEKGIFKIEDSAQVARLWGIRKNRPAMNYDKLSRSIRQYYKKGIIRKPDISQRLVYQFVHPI
# How it was run: as §1
# ETV7 = molecular target: T5, ETV7 (Homo sapiens, UniProt Q9Y603 1-341)
# T5 sequence: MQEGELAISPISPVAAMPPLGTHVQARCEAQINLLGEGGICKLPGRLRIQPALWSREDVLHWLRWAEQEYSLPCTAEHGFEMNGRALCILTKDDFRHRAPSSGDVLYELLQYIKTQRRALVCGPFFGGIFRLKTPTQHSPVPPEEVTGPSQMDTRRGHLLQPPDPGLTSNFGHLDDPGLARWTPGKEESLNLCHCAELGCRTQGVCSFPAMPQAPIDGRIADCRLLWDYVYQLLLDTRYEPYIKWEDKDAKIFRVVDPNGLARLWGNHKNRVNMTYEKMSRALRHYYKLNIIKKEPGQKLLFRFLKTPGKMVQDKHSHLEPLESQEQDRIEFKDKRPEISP
# How it was run: as §1
# ELF5 = molecular target: T6, ELF5 (Homo sapiens, UniProt Q9UKW6-2 1-255)
# T6 sequence: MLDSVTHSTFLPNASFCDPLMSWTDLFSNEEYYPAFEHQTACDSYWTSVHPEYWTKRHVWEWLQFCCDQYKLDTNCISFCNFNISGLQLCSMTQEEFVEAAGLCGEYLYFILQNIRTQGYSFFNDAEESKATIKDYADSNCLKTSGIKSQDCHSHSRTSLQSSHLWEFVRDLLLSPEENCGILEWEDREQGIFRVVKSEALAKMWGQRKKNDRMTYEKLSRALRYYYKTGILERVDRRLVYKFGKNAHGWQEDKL
# How it was run: as §1
# ETV3 = molecular target: T7, ETV3 (Homo sapiens, UniProt P41162-2 1-143)
# T7 sequence: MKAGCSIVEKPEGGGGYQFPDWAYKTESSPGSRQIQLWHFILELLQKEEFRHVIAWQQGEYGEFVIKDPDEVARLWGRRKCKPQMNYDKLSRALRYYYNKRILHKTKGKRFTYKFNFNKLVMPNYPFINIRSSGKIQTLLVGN
# How it was run: as §1
# ETV6 = ETV6 (Homo sapiens, UniProt P41212 1-452)
# Chain of ETV6 (P41212 whole entry): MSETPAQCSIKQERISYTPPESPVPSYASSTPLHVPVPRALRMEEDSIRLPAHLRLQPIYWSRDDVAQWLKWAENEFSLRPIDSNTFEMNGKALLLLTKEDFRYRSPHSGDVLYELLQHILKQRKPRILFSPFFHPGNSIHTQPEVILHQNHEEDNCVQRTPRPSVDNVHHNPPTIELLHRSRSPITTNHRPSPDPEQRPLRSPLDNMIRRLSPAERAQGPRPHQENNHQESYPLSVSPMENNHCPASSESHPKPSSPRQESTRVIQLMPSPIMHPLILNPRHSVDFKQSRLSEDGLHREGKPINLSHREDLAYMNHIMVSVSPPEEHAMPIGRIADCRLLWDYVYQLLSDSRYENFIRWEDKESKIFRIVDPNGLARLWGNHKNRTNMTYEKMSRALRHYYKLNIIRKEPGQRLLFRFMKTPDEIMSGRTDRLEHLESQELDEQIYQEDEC
# How it was run: as §1
sequence,measurement,setting,value
CCTATA,binding signal,ETV1,"1.29 fold enrichment (6-mer frequency, TF over GST control)"
same,binding signal,ERF,"1.33 fold enrichment (6-mer frequency, TF over GST control)"
same,binding signal,ETV3L,"1.34 fold enrichment (6-mer frequency, TF over GST control)"
same,binding signal,ETS2,"1.42 fold enrichment (6-mer frequency, TF over GST control)"
same,binding signal,SPDEF,"1.45 fold enrichment (6-mer frequency, TF over GST control)"
same,binding signal,ETV7,"1.31 fold enrichment (6-mer frequency, TF over GST control)"
same,binding signal,ELF5,"1.39 fold enrichment (6-mer frequency, TF over GST control)"
same,binding signal,ETV3,"1.36 fold enrichment (6-mer frequency, TF over GST control)"
same,binding signal,ETV6,"1.39 fold enrichment (6-mer frequency, TF over GST control)"
